Measurements reported in PubChem BioAssay.
Activity calls are given as the source filed them.

Key:
[1] = tested on: PRMT1 (protein arginine N-methyltransferase 1); assay: small molecules binding arginine methyltransferase PRMT1 – biochemical, small-molecule microarray, 635 nm fluorescence, primary screen (AID 1088); conditions: higher = more signal;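 note: binding of Prmt1 protein to compounds spotted on small-molecule microarray slides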
[2] = growth effects on S. cerevisiae YJM789 – YJM789 clinical isolate, OD600, 24 h, basal, primary screen (AID 1089); conditions: higher = more signal, called active from +8 up or from −8 down;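 note: growth of clinical yeast isolate S. cerevisiae YJM 789 seeded 1000 cells per well; test concentration not given here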
[3] = S. pombe growth modifiers, basal conditions – strain 972, OD600, 24 h, no modulator, primary screen (AID 1090);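 note: basal condition with compound alone and no growth modifier present; test concentration not given here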; conditions: S. pombe 972 growth, higher = more signal, called active from +8 up or from −8 down
[4] = budding yeast growth modifiers under rapamycin – strain BY4716, OD600, 96 h, primary screen (AID 1091); note: test concentration not given here; conditions: S. cerevisiae BY4716 + rapamycin, higher = more signal, called active from +8 up or from −8 down
[5] = molecular target: Torsin-1A-interacting protein 2 (Homo sapiens) (UniProt Q8NFQ8); assay: small molecules binding lysate-expressed LULL1 – cell lysate, human LULL1 lysate, 635/667 nm fluorescence, primary screen (AID 1092); conditions: small-molecule microarray, hLULL1 lysate binding, 635 nm fluorescence; higher = more signal;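 note: probe is lysate of COS7 cells overexpressing human LULL1; score merges per-feature 667 nm fluorescence with signal-to-noise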
Chain of Torsin-1A-interacting protein 2 (Homo sapiens) (Q8NFQ8 whole entry, looked up): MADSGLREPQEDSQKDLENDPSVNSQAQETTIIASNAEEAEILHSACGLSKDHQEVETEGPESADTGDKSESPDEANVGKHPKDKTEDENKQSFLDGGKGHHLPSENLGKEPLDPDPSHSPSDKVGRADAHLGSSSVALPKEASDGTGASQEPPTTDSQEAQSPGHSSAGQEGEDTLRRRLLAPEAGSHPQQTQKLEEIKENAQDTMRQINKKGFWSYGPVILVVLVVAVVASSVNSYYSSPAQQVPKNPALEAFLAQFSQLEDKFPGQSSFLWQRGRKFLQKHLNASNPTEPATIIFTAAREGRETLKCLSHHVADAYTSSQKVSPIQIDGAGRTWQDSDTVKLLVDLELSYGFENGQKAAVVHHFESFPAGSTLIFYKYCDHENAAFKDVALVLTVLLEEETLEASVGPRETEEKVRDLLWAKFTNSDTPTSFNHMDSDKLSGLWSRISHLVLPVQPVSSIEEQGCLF

[6] = optical density change of DRC41 E. coli – strain DRC41, OD650, 24 h, E. coli filamentation project, primary screen (AID 1093);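 note: MC1000 strain lacking acrAB efflux and sulA so SOS filamentation is blocked; test concentration not given here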; conditions: E. coli DRC41 growth, higher = more signal, called active from +8 up or from −8 down
[7] = probe aLefty2 binding to arrayed compounds – biochemical, biotinylated probe, 635/667 nm fluorescence, primary screen (AID 1094); conditions: small-molecule microarray, higher = more signal;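 note: score merges spot fluorescence near 667 nm with spot signal-to-noise ratio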
[8] = tested on: Noggin (protein binding on small-molecule microarray); assay: small molecules binding Noggin protein – biochemical, 635/667 nm fluorescence, primary screen (AID 1095); conditions: 635 nm fluorescence, higher = more signal;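 note: score merges 667 nm feature fluorescence with signal to noise over triplicate slides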
[9] = molecular target: Neurogenic locus notch homolog protein 3 (Homo sapiens) (UniProt Q9UM47); assay: small molecules binding NOTCH3 protein – biochemical, 635/667 nm fluorescence, primary screen (AID 1096); conditions: small-molecule microarray, 635 nm fluorescence, higher = more signal
Chain of Neurogenic locus notch homolog protein 3 (Homo sapiens) (Q9UM47 whole entry, looked up): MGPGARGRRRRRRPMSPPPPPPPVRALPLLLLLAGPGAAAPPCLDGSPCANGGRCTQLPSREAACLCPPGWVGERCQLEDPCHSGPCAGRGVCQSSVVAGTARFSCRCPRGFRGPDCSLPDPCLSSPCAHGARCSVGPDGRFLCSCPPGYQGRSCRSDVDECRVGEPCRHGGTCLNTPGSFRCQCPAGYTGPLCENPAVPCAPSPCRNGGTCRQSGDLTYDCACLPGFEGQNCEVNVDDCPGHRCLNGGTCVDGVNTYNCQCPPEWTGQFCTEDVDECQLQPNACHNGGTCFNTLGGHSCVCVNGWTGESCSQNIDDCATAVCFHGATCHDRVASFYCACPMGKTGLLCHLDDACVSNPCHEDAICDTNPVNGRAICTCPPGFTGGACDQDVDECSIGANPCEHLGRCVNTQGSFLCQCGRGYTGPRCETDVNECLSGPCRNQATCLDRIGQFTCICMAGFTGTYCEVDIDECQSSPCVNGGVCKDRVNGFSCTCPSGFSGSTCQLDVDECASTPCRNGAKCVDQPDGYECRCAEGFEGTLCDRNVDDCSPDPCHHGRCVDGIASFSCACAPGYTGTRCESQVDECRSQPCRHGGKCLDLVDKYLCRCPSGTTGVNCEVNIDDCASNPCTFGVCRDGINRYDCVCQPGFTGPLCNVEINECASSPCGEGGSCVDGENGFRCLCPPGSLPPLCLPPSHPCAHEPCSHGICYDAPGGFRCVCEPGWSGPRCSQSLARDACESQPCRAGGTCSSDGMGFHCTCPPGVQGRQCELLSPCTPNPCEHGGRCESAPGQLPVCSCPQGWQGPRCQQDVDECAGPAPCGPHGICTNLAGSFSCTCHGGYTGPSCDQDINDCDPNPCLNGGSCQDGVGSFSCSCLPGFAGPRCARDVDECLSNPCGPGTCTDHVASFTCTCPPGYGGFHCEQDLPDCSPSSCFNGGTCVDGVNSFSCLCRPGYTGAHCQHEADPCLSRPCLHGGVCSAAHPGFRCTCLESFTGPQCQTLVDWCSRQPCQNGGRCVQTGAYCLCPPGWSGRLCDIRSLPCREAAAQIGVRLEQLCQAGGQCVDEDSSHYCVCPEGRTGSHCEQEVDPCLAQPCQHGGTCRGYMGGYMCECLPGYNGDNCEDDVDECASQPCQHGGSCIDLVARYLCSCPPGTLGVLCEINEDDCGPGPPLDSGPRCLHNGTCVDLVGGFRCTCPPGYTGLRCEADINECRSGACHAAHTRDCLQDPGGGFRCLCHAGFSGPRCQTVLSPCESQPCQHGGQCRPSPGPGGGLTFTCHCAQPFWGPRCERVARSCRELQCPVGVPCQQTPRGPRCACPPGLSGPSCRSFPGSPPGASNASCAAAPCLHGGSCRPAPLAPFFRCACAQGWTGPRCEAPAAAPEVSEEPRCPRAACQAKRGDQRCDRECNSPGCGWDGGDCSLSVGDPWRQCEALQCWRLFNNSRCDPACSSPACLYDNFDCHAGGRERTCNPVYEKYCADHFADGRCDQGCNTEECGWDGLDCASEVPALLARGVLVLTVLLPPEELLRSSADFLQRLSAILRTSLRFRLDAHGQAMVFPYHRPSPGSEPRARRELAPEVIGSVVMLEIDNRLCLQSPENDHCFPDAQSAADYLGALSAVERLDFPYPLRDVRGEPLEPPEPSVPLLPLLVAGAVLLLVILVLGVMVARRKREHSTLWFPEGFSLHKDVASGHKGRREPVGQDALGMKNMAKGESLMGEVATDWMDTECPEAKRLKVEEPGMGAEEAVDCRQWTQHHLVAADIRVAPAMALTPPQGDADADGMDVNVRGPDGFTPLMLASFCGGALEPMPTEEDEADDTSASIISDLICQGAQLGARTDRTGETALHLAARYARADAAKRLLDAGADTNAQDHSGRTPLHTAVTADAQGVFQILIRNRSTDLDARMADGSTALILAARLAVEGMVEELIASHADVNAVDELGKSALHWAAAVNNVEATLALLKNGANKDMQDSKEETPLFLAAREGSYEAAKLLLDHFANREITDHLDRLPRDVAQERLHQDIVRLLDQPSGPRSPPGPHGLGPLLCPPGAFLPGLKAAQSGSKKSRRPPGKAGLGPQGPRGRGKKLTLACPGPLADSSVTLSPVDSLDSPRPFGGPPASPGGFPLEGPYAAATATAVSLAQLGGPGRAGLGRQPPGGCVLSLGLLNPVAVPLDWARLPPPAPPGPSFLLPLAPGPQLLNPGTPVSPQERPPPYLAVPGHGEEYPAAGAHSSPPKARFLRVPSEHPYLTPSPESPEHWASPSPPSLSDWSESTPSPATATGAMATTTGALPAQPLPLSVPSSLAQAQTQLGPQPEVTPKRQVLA

[10] = probe aEGFR binding to arrayed compounds – biochemical, biotinylated probe, 635/667 nm fluorescence, primary screen (AID 1097); conditions: small-molecule microarray, higher = more signal;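 note: probe is a biotinylated anti-EGFR antibody binding compounds printed on slides; score combines fluorescence near 667 nm and signal to noise of each spot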
[11] = tested on: Plasmodium falciparum Sir2 (PF13_0152, Sir2A); assay: Plasmodium falciparum Sir2A binding compounds – biochemical, small-molecule microarray, 635 nm fluorescence, primary screen (AID 1098); conditions: fluorescence 635 nm, higher = more signal;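 note: score merges spot fluorescence intensity with its signal-to-noise ratio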
[12] = probe aDKK1 binding to arrayed compounds – biochemical, biotinylated probe, 635/667 nm fluorescence, primary screen (AID 1099); conditions: small-molecule microarray, higher = more signal;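 note: score merges 667nm spot fluorescence with signal to noise across triplicate slides; reference of the scale not given here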
[13] = probe aCHRDL2 binding to arrayed compounds – biochemical, biotinylated probe, 635/667 nm fluorescence, primary screen (AID 1100); conditions: small-molecule microarray, higher = more signal
[14] = change in splice reporter luminescence, either direction, cell-based, HEK293, spliceosome inhibition project, primary screen (AID 1101); conditions: HEK293 splicing luciferase reporter, 24 h, higher = more signal, called active from +8 up or from −8 down;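 note: HEK293 cells carrying a splicing-competent luciferase reporter gene; test concentration not given here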
[15] = molecular target: Fibroblast growth factor 10 (Homo sapiens) (UniProt O15520); assay: compounds binding fibroblast growth factor 10 – biochemical, small-molecule microarray, 635 nm fluorescence, primary screen (AID 1102); conditions: FGF10 binding, fluorescence 635 nm, higher = more signal
Chain of Fibroblast growth factor 10 (Homo sapiens) (O15520 whole entry, looked up): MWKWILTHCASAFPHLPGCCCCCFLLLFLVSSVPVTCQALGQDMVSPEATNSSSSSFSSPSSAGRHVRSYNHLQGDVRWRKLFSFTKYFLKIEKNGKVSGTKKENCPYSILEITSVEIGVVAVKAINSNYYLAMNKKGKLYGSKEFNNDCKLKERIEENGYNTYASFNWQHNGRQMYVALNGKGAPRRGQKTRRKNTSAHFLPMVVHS

[16] = tested on: glycogen synthase kinase-3 (GSK3A per assay name; protocol says GSK3B); assay: compounds binding glycogen synthase kinase-3 – biochemical, small-molecule microarray, 635 nm fluorescence, GSK3A, primary screen (AID 1103); conditions: fluorescence 635 nm, higher = more signal; note: the record names both GSK3A and GSK3B
[17] = molecular target: Epidermal growth factor receptor (Homo sapiens) (UniProt P00533); assay: compounds binding epidermal growth factor receptor – biochemical, small-molecule microarray, 635 nm fluorescence, primary screen (AID 1104); conditions: EGFR binding, higher = more signal;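 note: score merges 667 nm emission intensity with spot signal to noise over triplicate slides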
Chain of Epidermal growth factor receptor (Homo sapiens) (P00533 whole entry, looked up): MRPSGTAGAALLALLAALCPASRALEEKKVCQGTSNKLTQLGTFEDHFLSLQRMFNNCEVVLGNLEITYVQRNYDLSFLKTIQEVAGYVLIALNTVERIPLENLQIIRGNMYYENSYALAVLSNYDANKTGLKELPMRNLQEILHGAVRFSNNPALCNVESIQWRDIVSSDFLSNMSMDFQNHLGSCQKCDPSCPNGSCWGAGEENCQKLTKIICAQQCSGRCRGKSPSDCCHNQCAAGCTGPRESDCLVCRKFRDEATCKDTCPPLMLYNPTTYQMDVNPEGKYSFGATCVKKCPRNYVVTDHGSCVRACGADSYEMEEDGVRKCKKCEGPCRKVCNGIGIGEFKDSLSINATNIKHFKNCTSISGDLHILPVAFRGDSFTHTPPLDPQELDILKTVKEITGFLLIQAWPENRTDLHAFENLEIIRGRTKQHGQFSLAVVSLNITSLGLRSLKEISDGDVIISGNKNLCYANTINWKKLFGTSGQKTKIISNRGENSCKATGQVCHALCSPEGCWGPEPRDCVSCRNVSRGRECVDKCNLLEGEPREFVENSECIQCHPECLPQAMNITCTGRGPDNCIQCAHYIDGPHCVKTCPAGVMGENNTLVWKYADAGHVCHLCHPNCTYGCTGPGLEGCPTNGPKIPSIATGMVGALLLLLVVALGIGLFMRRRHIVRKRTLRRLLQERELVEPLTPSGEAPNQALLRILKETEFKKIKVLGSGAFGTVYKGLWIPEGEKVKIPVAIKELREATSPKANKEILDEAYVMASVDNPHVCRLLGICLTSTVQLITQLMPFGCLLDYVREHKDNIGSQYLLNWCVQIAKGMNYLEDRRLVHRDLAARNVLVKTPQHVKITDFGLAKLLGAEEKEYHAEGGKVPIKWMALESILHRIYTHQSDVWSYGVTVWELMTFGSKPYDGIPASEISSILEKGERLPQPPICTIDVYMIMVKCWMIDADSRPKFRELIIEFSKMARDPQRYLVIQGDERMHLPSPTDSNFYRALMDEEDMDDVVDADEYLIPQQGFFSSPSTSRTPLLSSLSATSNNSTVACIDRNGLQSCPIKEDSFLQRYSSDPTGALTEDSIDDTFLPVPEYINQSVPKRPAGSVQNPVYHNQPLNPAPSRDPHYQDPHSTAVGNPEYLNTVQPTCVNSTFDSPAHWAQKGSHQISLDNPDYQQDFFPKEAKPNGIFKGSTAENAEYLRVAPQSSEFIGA

[18] = molecular target: Follistatin-related protein 3 (Homo sapiens) (UniProt O95633); assay: compounds binding follistatin-related protein 3 – biochemical, small-molecule microarray, 635 nm fluorescence, primary screen (AID 1105); conditions: FSTL3 binding, higher = more signal;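 note: score merges emission near 667 nm and signal to noise per printed spot across three slides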
Chain of Follistatin-related protein 3 (Homo sapiens) (O95633 whole entry, looked up): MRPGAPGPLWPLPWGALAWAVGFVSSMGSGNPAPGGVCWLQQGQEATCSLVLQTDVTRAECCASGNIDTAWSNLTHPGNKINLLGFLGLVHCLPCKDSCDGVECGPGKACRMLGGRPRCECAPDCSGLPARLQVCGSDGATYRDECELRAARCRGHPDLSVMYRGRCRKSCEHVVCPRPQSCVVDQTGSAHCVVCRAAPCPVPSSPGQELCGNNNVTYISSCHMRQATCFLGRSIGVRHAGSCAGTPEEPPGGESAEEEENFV

[19] = molecular target: Dickkopf-related protein 1 (Homo sapiens) (UniProt O94907); assay: small molecules binding DKK1 protein – biochemical, small-molecule microarray, 635 nm fluorescence scan, primary screen (AID 1106); conditions: higher = more signal;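 note: score merges emission near 667 nm with signal to noise over three replicate slides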
Chain of Dickkopf-related protein 1 (Homo sapiens) (O94907 whole entry, looked up): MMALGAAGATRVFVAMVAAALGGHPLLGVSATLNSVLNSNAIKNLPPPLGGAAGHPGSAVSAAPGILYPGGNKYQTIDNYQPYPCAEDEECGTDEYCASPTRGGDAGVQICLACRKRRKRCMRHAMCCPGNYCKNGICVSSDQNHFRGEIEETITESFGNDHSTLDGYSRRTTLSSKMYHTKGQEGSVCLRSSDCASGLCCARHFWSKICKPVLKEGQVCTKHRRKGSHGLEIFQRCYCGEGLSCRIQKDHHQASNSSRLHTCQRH

[20] = tested on: Inhibin beta A chain (activin A); assay: small molecules binding activin A – biochemical, small-molecule microarray, 635 nm fluorescence scan, primary screen (AID 1107); conditions: INHBA, higher = more signal;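 note: mouse activin A protein probed at 4.33 µg/mL on printed slides; score merges bound-protein fluorescence near 667 nm with spot signal-to-noise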

Row | Structure (SMILES) | composite z-score [1] | z-score [2] | z-score [3] | z-score [4] | composite z-score [5] | z-score [6] | composite z-score [7] | composite z-score [8] | composite z-score [9] | composite z-score [10] | composite z-score [11] | composite z-score [12] | composite z-score [13] | z-score [14] | composite z-score [15] | composite z-score [16] | composite z-score [17] | composite z-score [18] | composite z-score [19] | composite z-score [20]
1 | O=C1C2C=CC(C(O)C3CCCCC3)N(Nc3ccccc3F)C2C(=O)N1c1ccccc1 (stereo not given) | 1.55 | 0.968 (inactive) | -0.645 (inactive) | 0.515 (inactive) | 3.24 | 0.256 (inactive) | 0.79 | 0.0994 | 1.02 | 0.239 | 1.12 | 1.15 | 0.95 | -0.505 (inactive) | 0.873 | 1.29 | 0.157 | 1.08 | -0.498 | 1.1
2 | O=C1OCCC/C=C\[C@H]2OC34C=CCN(Cc5ccccc5)C(=O)[C@H]3N(CCO)C(=O)[C@@H]4C12 (stereo not given in full) | 0.216 | -0.27 (inactive) | -1.72 (inactive) | -0.462 (inactive) | 2.22 | 2.29 (inactive) | 0.235 | -0.353 | 0.0094 | 0.0618 | 1.76 | -0.214 | 0.222 | -1.25 (inactive) | 0.049 | 0.124 | -0.71 | -0.579 | -0.461 | 0.765
3 | O=C(O)C1=CC[C@H]2C(=O)N(c3ccccc3)C(=O)[C@@H]12 | 0.964 | 0.735 (inactive) | 1.38 (inactive) | 1.52 (inactive) | 2.5 | -0.148 (inactive) | 0.0694 | -0.312 | 1.06 | 0.186 | 0.767 | 0.45 | 0.682 | 0.727 (inactive) | 0.855 | 1.04 | 0.325 | 1.11 | 0.0793 | 1.23
4 | CC(=O)NCCCC[C@@H]1NC(=O)[C@H]2C[C@@H](C(=O)NCCCCCN)[C@@H](c3ccc(O)cc3)N2C1=O | 1.07 | 0.447 (inactive) | -0.121 (inactive) | 1.01 (inactive) | 2.05 | -0.475 (inactive) | 0.0158 | 1.35 | 0.284 | 0.0209 | 0.863 | 0.316 | 0.17 | 0.0809 (inactive) | 0.544 | 1.29 | 0.511 | 0.777 | 1.02 | 0.792
5 | Cc1c(NC(=O)/C(C#N)=C/C=C/c2ccc([N+](=O)[O-])cc2)c(=O)n(-c2ccccc2)n1C | 1.49 | 0.437 (inactive) | -0.914 (inactive) | 0.0795 (inactive) | 3.17 | -1.46 (inactive) | -0.022 | 0.305 | 1.04 | 0.0506 | 1.18 | 1.24 | 0.761 | 0.652 (inactive) | 1.19 | 1.15 | 0.404 | 1.21 | 0.534 | 0.256
6 | COC(=O)c1c2oc(c1C(=O)OC)C(=O)N[C@H](Cc1ccccc1)Cn1cc(nn1)C1(CCCCC1)NC(=O)N[C@H](CO)CC2 | 0.286 | 1.92 (inactive) | -0.261 (inactive) | -0.691 (inactive) | 1.46 | 2.01 (inactive) | -0.124 | 0.292 | -0.147 | -0.158 | 0.569 | -0.177 | -0.279 | -0.168 (inactive) | 0.495 | -0.528 | -0.857 | -0.409 | -0.2 | 0.116
7 | C=CC[C@]12N=C(c3ccc(OCCCO)cc3)O[C@H]1c1ccccc1N(CCC)C2=O | 1.55 | -1.42 (inactive) | -2.04 (inactive) | -1.06 (inactive) | 2.96 | 0.544 (inactive) | 0.15 | 1.2 | 1.11 | 0.198 | 1.18 | 0.43 | 0.693 | -0.391 (inactive) | 1.11 | 1.25 | 0.37 | 1.11 | 0.277 | 1.3
8 | COc1ccc(C(=O)Nc2ccc(CN3C(=O)[C@]4(O[C@H](CC(=O)N(CCO)Cc5ccccc5)[C@@H]([Si](C)(C)c5ccc(OC)cc5)[C@@H]4C)c4ccccc43)cc2)cc1 | 1.54 | 0.517 (inactive) | 1.03 (inactive) | 3.41 (inactive) | 2.03 | 1.6 (inactive) | -0.235 | 1.08 | 0.565 | -0.096 | 1.11 | -0.0522 | -0.338 | -1.88 (inactive) | 1.34 | 0.956 | 0.918 | 1.34 | 1.1 | 0.842
9 | O=C1N(Cc2ccccc2)c2ccccc2C[C@@]12N=C(c1ccc(OCCCO)cc1)O[C@H]2c1ccccc1 | 1.55 | -0.789 (inactive) | -2.61 (inactive) | 3.55 (inactive) | 3.03 | -0.788 (inactive) | 0.0686 | 0.591 | 1 | -0.178 | -0.0351 | 0.184 | 0.923 | -0.521 (inactive) | 0.457 | 0.977 | 0.282 | 0.319 | -0.648 | 0.295
10 | COC(=O)[C@@]1(Cc2ccc(F)cc2)[C@H]2c3cc(C(=O)N(C)C)n(Cc4cccc5ccccc45)c3C[C@H]2CN1C(=O)c1ccccc1 | -0.72 | 1.43 (inactive) | 1.54 (inactive) | 2.69 (inactive) | 4.03 | -1.15 (inactive) | 0.323 | -0.192 | -0.0287 | 0.0776 | 0.796 | 0.926 | 1.04 | 0.551 (inactive) | 1.13 | 0.111 | -0.953 | -0.242 | -1.02 | 0.644
